# Experimental data published in the supplement of paper PMC6331611.
# ± gives the standard deviation of the averaged measurements. Whole data set: some 1,600 compounds, median “normalized growth (OD600, IQM-normalized) in LPM” near 1, cut for the lowest 2% near 0.014. What follows is part of a selection rich in the lowest values, with near analogues and random picks from the rest.
# Tested on: Salmonella enterica serovar Typhimurium SL1344
# Experiment: normalized growth (OD600, IQM-normalized) in LPM (fraction of plate interquartile mean); higher = more bacterial growth (less inhibition)
# Conditions: LPM pH 5.8; 10 µM; 16 h
row,SMILES,normalized growth
1,CO[C@H]1/C=C/O[C@@]2(C)Oc3c(C)c(O)c4c(O)c(c5c(nc6cc(C)ccn65)c4c3C2=O)NC(=O)/C(C)=C\C=C\[C@H](C)[C@H](O)[C@@H](C)[C@@H](O)[C@@H](C)[C@H](OC(C)=O)[C@@H]1C,0.0104 ± 0.00017
2,CN(C)[C@@H]1C(O)=C(C(N)=O)C(=O)[C@@]2(O)C(O)=C3C(=O)c4c(O)cccc4[C@@](C)(O)[C@H]3[C@H](O)[C@@H]12,0.0138 ± 0.00025
3,O=C(O)CCNC(=O)c1ccc(/N=N/c2ccc(O)c(C(=O)O)c2)cc1,1 ± 0.051
4,C/C(=C\C(=O)OCCCCCCCCC(=O)O)C[C@@H]1OC[C@H](C[C@@H]2O[C@H]2[C@@H](C)[C@H](C)O)[C@@H](O)[C@H]1O,0.00952 ± 0.00017
5,CCOC(=O)OC(C)OC1=C(C(=O)Nc2ccccn2)N(C)S(=O)(=O)c2ccccc21 (stereo unspecified),1.04 ± 0.05
6,CC(=O)OC1CC2CCC1(C)C2(C)C (stereo unspecified),1.21 ± 0.048
7,CCOC(=O)CCC(=O)O[C@H]1[C@H](O[C@@H]2[C@@H](C)[C@H](O[C@H]3C[C@@](C)(OC)[C@@H](O)[C@H](C)O3)[C@@H](C)C(=O)O[C@H](CC)[C@@](C)(O)[C@H](O)[C@@H](C)C(=O)[C@H](C)C[C@@]2(C)O)O[C@H](C)C[C@@H]1N(C)C,1.14 ± 0.045
8,O=C(Nc1ccccc1)OCC(CN1CCCCC1)OC(=O)Nc1ccccc1 (stereo unspecified),0.903 ± 0.047
9,Cc1cc2nc3c(=O)[nH]c(=O)nc-3n(CC(O)C(O)C(O)COP(=O)(O)O)c2cc1C (stereo unspecified),0.822 ± 0.056
10,O=C(O)C(=O)O.[NH-][C@@H]1CCCC[C@H]1[NH-].[Pt+2],0.742 ± 0.017
11,C#C[C@]1(O)CC[C@H]2[C@@H]3CCc4cc(OC5CCCC5)ccc4[C@H]3CC[C@@]21C,0.954 ± 0.1
12,OC[C@@H](O)[C@@H](O)CO,0.975 ± 0.05
13,C[C@H]1COc2c(C3(N)CC3)c(F)cc3c(=O)c(C(=O)O)cn1c23,0.008373 ± 7.5e-05
14,Cc1nc(-c2ccc(OCC(C)C)c(C#N)c2)sc1C(=O)O,1.02 ± 0.038
15,CN(N=O)C(=O)N[C@H]1C(O)O[C@H](CO)[C@@H](O)[C@@H]1O (mixture of isomers),0.929 ± 0.021
16,COCC1=C(C(=O)OC(C)OC(=O)OC(C)C)N2C(=O)[C@@H](NC(=O)/C(=N\OC)c3csc(N)n3)[C@H]2SC1 (stereo partly specified),1.034 ± 0.0056
17,CCN(CC)CCc1nc(-c2ccccc2)no1,0.956 ± 0.062
18,CC(=O)Nc1c(I)cc(I)c(C(=O)O)c1I,0.949 ± 0.12
19,CNCC[C@H](Oc1cccc2ccccc12)c1cccs1,1.05 ± 0.046
20,C#C[C@]1(OC(C)=O)CC[C@H]2[C@@H]3CCC4=CC(=O)CC[C@@H]4[C@H]3CC[C@@]21C,1.14 ± 0.03
21,CC(C)[C@H](NC(=O)[C@H](CC(=O)O)NC(=O)[C@H](CCCCN)NC(=O)[C@@H](N)CCCN=C(N)N)C(=O)N[C@@H](Cc1ccc(O)cc1)C(=O)O,0.991 ± 0.011
22,CC(C)C[C@@H]1NC(=O)[C@H](CCCN)NC(=O)[C@H](C(C)C)NC(=O)[C@H](Cc2ccc(O)cc2)N[C@@H](CCC(=O)O)C(=O)N[C@@H](CC(N)=O)C(=O)[C@@H](Cc2ccccc2)NC(=O)[C@H](Cc2ccccc2)NC(=O)[C@@H]2CCCN2C(=O)[C@@H](Cc2ccccc2)NC1=O,0.992 ± 0.1
23,COc1cccc(OC)c1C(=O)N[C@@H]1C(=O)N2[C@@H]1SC(C)(C)[C@@H]2C(=O)O,1.12 ± 0.019
24,CN1CC(=O)N2[C@H](c3ccc4c(c3)OCO4)c3[nH]c4ccccc4c3C[C@@H]2C1=O,1.19 ± 0.024

row,SMILES,normalized growth
1,O=C(O)P(=O)(O)O,0.953 ± 0.027
2,O=C(O)c1ccc(S(=O)(=O)N(Cl)Cl)cc1,0.999 ± 0.013
3,CC(C)(O)c1ccccc1CC[C@@H](SCC1(CC(=O)O)CC1)c1cccc(/C=C/c2ccc3ccc(Cl)cc3n2)c1,1 ± 0.023
4,CC(S)C(=O)NCC(=O)O (stereo unspecified),0.982 ± 0.071
5,CN(C)c1cc(NC(=O)CNC(C)(C)C)c(O)c2c1C[C@H]1C[C@H]3[C@H](N(C)C)C(O)=C(C(N)=O)C(=O)[C@@]3(O)C(O)=C1C2=O,0.962 ± 0.053
6,CO[C@H]1C[C@H](O[C@H]2[C@H](C)O[C@@H](O[C@@H]3/C(C)=C/C[C@@H]4C[C@@H](C[C@]5(C=C[C@H](C)[C@@H](C6CCCCC6)O5)O4)OC(=O)[C@@H]4C=C(C)[C@@H](O)[C@H]5OC/C(=C\C=C\[C@@H]3C)[C@]54O)C[C@@H]2OC)O[C@@H](C)[C@@H]1O,0.776 ± 0.03
7,C[C@H]1COc2c(N3CCN(C)CC3)c(F)cc3c(=O)c(C(=O)O)cn1c23,0.00833 ± 0.00037
8,CCn1cc(C(=O)O)c(=O)c2cc(F)c(N3CCNC(C)C3)c(F)c21 (stereo unspecified),0.0416 ± 0.00075
9,CC(=O)OCC(=O)[C@@]1(O)[C@@H](C)C[C@H]2[C@@H]3CCC4=CC(=O)C=C[C@]4(C)[C@@]3(F)[C@@H](O)C[C@@]21C,1.01 ± 0.033
10,C=CC1=C(C(=O)O)N2C(=O)[C@@H](NC(=O)/C(=N\O)c3csc(N)n3)[C@H]2SC1,0.0112 ± 0.00049
11,COc1c(N2CCNC(C)C2)c(F)cc2c(=O)c(C(=O)O)cn(C3CC3)c12 (stereo unspecified),0.0158 ± 0.0074
12,CC1CCc2cc(F)cc3c(=O)c(C(=O)O)cn1c23 (stereo unspecified),0.0174 ± 0.0072
13,O=c1[nH]cnc2c1ncn2[C@@H]1O[C@H](CO)[C@@H](O)[C@H]1O,1.13 ± 0.034
14,O=C([O-])[C@H]1/C(=C/CO)O[C@@H]2CC(=O)N21.[Li+],1.12 ± 0.076
15,CS(=O)(=O)c1ccc([C@@H](O)[C@@H](CO)NC(=O)C(Cl)Cl)cc1,0.934 ± 0.078
16,COc1ccc(-c2cc(C(F)F)nn2-c2ccc(S(N)(=O)=O)cc2)cc1F,1.01 ± 0.035
17,CC[C@H](c1ccc(O)cc1)[C@@H](CC)c1ccc(O)cc1,1.13 ± 0.018
18,O=c1[nH]c(=O)n([C@H]2C[C@H](O)[C@@H](CO)O2)cc1F,0.0114 ± 0.00023
19,N=C(N)NCC1COC2(CCCCC2)O1 (stereo unspecified),0.863 ± 0.015
20,CSCC[C@H](NC(=O)[C@H](Cc1c[nH]c2ccccc12)NC(=O)CCNC(=O)OC(C)(C)C)C(=O)N[C@@H](CC(=O)O)C(=O)N[C@@H](Cc1ccccc1)C(N)=O,1.09 ± 0.026
21,CO/N=C(\C(=O)N[C@@H]1C(=O)N2C(C(=O)O)=C(C[N+]3(C)CCCC3)CS[C@H]12)c1csc(N)n1,0.0232 ± 0.0056
22,CN1CCCC(n2nc(Cc3ccc(Cl)cc3)c3ccccc3c2=O)CC1 (stereo unspecified),1.04 ± 0.039
23,COc1c(N2C[C@@H]3CCCN[C@@H]3C2)c(F)cc2c(=O)c(C(=O)O)cn(C3CC3)c12,0.0131 ± 0.0045
24,CCC(=O)c1c(O)cc(O)cc1O,1.09 ± 0.016

row,SMILES,normalized growth
1,C=C1c2cccc(O)c2C(=O)C2=C(O)[C@]3(O)C(=O)C(C(N)=O)=C(O)[C@@H](N(C)C)[C@@H]3[C@@H](O)[C@H]12,0.0154 ± 0.00028
2,COc1cccc2c1C(=O)c1c(O)c3c(c(O)c1C2=O)C[C@@](O)(C(C)=O)C[C@@H]3O[C@H]1C[C@H](N)[C@H](O)[C@H](C)O1,0.946 ± 0.016
3,CC[N+](C)(CC)CCOC(=O)C(O)(c1ccccc1)C1CCCCC1 (stereo unspecified),1.1 ± 0.03
4,CO[C@@]1(NC(=O)C(C(=O)O)c2ccc(O)cc2)C(=O)N2C(C(=O)O)=C(CSc3nnnn3C)CO[C@@H]21 (stereo partly specified),0.993 ± 0.045
5,CCN(CC)CCOc1ccc2c(c1)C(=O)c1cc(OCCN(CC)CC)ccc1-2,1.02 ± 0.083
6,CCN(CC)CCNC(=O)COc1ccc(OC)cc1,0.869 ± 0.0096
7,C=CCCCCCCCCC(=O)[O-].C=CCCCCCCCCC(=O)[O-].[Zn+2],1.15 ± 0.041
8,CS(=O)(=O)c1ccc([C@@H](O)[C@@H](CF)NC(=O)C(Cl)Cl)cc1,0.0094 ± 0.00019
9,CC1(C)[C@H]2CC[C@]1(CS(=O)(=O)O)C(=O)C2=Cc1ccc(C=C2C(=O)[C@@]3(CS(=O)(=O)O)CC[C@@H]2C3(C)C)cc1,0.989 ± 0.073
10,CC(C)CCCC(C)N (stereo unspecified),1.05 ± 0.09
11,C[C@H]1c2cccc(O)c2C(=O)C2=C(O)[C@]3(O)C(=O)C(C(N)=O)=C(O)[C@@H](N(C)C)[C@@H]3[C@@H](O)[C@@H]21,0.0125 ± 0.00056
12,OCCN1C[C@H](O)[C@@H](O)[C@H](O)[C@H]1CO,0.993 ± 0.016
13,CC1/C=C/C=C/C=C/C=C/C=C/C=C/C=C/C(OC2O[C@H](C)[C@@H](O)[C@H](N)[C@@H]2O)CC(O)C(C(=O)O)C(O)CC(=O)CC(O)CC(O)CC(O)CC(=O)CCCC(=O)CC(=O)OC1C(C)CC(C)C(O)CC(=O)c1ccc(N)cc1 (stereo partly specified),1.03 ± 0.045
14,CO/N=C(\C(=O)N[C@@H]1C(=O)N2C(C(=O)O)=C(COC(C)=O)CS[C@H]12)c1csc(N)n1,0.0479 ± 0.0089
15,C=C1c2c(Cl)ccc(O)c2C(=O)C2=C(O)[C@]3(O)C(=O)C(C(N)=O)=C(O)[C@@H](N(C)C)[C@@H]3[C@@H](O)[C@H]12.O=C(O)c1cc(S(=O)(=O)O)ccc1O,0.0199 ± 0.00036
16,O=S(=O)(O)CCSSCCS(=O)(=O)O,1.02 ± 0.069
17,CCOC(=O)O[C@]1(C(=O)COC(=O)CC)CC[C@H]2[C@@H]3CCC4=CC(=O)C=C[C@]4(C)[C@H]3[C@@H](O)C[C@@]21C,1 ± 0.03
18,CC(=O)Oc1cc2c(s1)CCN(C(C(=O)C1CC1)c1ccccc1F)C2 (stereo unspecified),1.08 ± 0.1
19,Nc1ncn([C@@H]2O[C@H](CO)[C@@H](O)[C@H]2O)c(=O)n1,0.0134 ± 0.00024
20,CCCCC(CC)COC(=O)C(C#N)=C(c1ccccc1)c1ccccc1 (stereo unspecified),0.82 ± 0.0086
21,CN(C)[C@@H]1C(O)=C(C(N)=O)C(=O)[C@@]2(O)C(O)=C3C(=O)c4c(O)ccc(Cl)c4[C@@](C)(O)[C@H]3C[C@@H]12,0.0113 ± 0.00051
22,CCCCC(=O)N(Cc1ccc(-c2ccccc2-c2nnn[nH]2)cc1)[C@H](C(=O)O)C(C)C,0.845 ± 0.034
23,CCN(CC)CCOc1ccc(C(=C(Cl)c2ccccc2)c2ccccc2)cc1,1.07 ± 0.023
